Results filed as inconclusive are left out. The source made the active and inactive calls. The call rests on the fitted dose curve; in most records, active means well fitted curve in the direction sought with a large enough effect; inconclusive means small, poorly fitted or top-dose-only effect, or another doubt; inactive means no such curve, though single readings can be large; an effect the other way counts as inactive or inconclusive.
Key:
[1] = target: ATP-dependent 6-phosphofructokinase (Trypanosoma brucei brucei) (UniProt O15648); assay: qHTS Assay to Find Inhibitors of T. brucei phosphofructokinase: hit validation (AID 492961);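 further: luminescence reports ADP formed as PFK phosphorylates fructose-6-phosphate with ATP; on the % scale 0 is the no-effect control and ±100 the full control effect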
Sequence of ATP-dependent 6-phosphofructokinase (Trypanosoma brucei brucei) (O15648 whole entry, looked up): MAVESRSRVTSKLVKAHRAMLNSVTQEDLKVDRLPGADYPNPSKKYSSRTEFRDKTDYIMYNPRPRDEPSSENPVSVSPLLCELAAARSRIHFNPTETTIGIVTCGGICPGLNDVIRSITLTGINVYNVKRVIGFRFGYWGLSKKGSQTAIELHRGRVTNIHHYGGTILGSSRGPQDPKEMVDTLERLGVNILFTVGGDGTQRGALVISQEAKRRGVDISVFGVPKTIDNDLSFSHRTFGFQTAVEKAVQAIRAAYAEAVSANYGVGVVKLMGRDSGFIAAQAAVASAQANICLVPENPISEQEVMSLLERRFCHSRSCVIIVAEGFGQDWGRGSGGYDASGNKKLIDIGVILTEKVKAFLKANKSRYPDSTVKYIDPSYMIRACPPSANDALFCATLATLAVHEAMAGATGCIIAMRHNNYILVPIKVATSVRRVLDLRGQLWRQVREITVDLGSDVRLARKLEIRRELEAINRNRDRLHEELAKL
Method in brief: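 Compounds titrated; %activity normalized to 0x and 1x enzyme controls, curve-fitted. Readout: ADP-Glo luminescence after 45 min room-temperature reaction of 1.25 nM PFK, 0.1 mM ATP, 0.5 mM F6P, pH 8.0.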

[2] = qHTS profiling for inhibitors of Plasmodium falciparum proliferation (AID 504749); further: potency means the concentration at half of the fitted maximal effect;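 on activity, negative = inhibition: 0% = DMSO vehicle and full inhibition = artemisinin control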; on all read-outs here: nearly all actives have a fitted effect of over 60% in size; settings: P. falciparum in erythrocytes, SYBR Green DNA, 72 h; for activity, negative = inhibition: at 28.7 µM (top of the series)
Method in brief: (§1)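 SYBR Green fluorescence (ex 485 nm, em 535 nm) reports parasite DNA after 72 h compound exposure of infected red cells at 0.3% parasitemia, 2.5% hematocrit; signal normalized to 0.29 uM artemisinin and vehicle wells.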

AA1029 = assay: as above; settings: P. falciparum in erythrocytes, SYBR Green DNA, 72 h; series mostly up to 28.7 µM
Method in brief: as §1

AS120 = assay: as above; settings: P. falciparum in erythrocytes, SYBR Green DNA, 72 h; series mostly up to 28.7 µM
Method in brief: as §1

ATS189 = assay: as above; settings: P. falciparum in erythrocytes, SYBR Green DNA, 72 h; series mostly up to 28.7 µM
Method in brief: as §1

CP185 = assay: as above; settings: P. falciparum in erythrocytes, SYBR Green DNA, 72 h; series mostly up to 28.7 µM
Method in brief: as §1

CP191 = assay: as above; settings: P. falciparum in erythrocytes, SYBR Green DNA, 72 h; series mostly up to 28.7 µM
Method in brief: as §1

CP192 = assay: as above; settings: P. falciparum in erythrocytes, SYBR Green DNA, 72 h; series mostly up to 28.7 µM
Method in brief: as §1

CP211 = assay: as above; settings: P. falciparum in erythrocytes, SYBR Green DNA, 72 h; series mostly up to 28.7 µM
Method in brief: as §1

CP217 = assay: as above; settings: P. falciparum in erythrocytes, SYBR Green DNA, 72 h; series mostly up to 28.7 µM
Method in brief: as §1

CP238 = assay: as above; settings: P. falciparum in erythrocytes, SYBR Green DNA, 72 h; series mostly up to 28.7 µM
Method in brief: as §1

CP252 = assay: as above; settings: P. falciparum in erythrocytes, SYBR Green DNA, 72 h; series mostly up to 28.7 µM
Method in brief: as §1

CP262 = assay: as above; settings: P. falciparum in erythrocytes, SYBR Green DNA, 72 h; series mostly up to 28.7 µM
Method in brief: as §1

CP265 = assay: as above; settings: P. falciparum in erythrocytes, SYBR Green DNA, 72 h; series mostly up to 28.7 µM
Method in brief: as §1

CP286 = assay: as above; settings: P. falciparum in erythrocytes, SYBR Green DNA, 72 h; series mostly up to 28.7 µM
Method in brief: as §1

Dd2 = assay: as above; settings: P. falciparum in erythrocytes, SYBR Green DNA, 72 h; series mostly up to 28.7 µM
Method in brief: as §1

ECU = assay: as above; settings: P. falciparum in erythrocytes, SYBR Green DNA, 72 h; series mostly up to 28.7 µM
Method in brief: as §1

FAB9 = assay: as above; settings: P. falciparum in erythrocytes, SYBR Green DNA, 72 h; series mostly up to 28.7 µM
Method in brief: as §1

HB3 = assay: as above; settings: P. falciparum in erythrocytes, SYBR Green DNA, 72 h; series mostly up to 28.7 µM
Method in brief: as §1

N140 = assay: as above; settings: P. falciparum in erythrocytes, SYBR Green DNA, 72 h; series mostly up to 28.7 µM
Method in brief: as §1

CC[C@@]1(O)C[C@H](O[C@H]2C[C@@H](N(C)C)[C@@H](O[C@H]3C[C@@H](O)[C@@H](O[C@H]4CCC(=O)[C@@H](C)O4)[C@@H](C)O3)[C@@H](C)O2)c2c(cc3c(c2O)C(=O)c2c(O)cccc2C3=O)[C@H]1C(=O)OC
active: Potency ([2]; parasite line A) 141 nM | Potency ([2]; parasite line B) 199 nM | Potency (AA1029) 199 nM | Potency (AS120) 100 nM | Potency (ATS189) 355 nM | Potency (CP185) 251 nM | Potency (CP191) 199 nM | Potency (CP192) 1070 nM | Potency (CP211) 849 nM | Potency (CP217) 251 nM | Potency (CP238) 178 nM | Potency (CP252) 224 nM | Potency (CP262) 757 nM | Potency (CP265) 224 nM | Potency (CP286) 39.8 nM | Potency (Dd2) 89.1 nM | Potency (ECU) 355 nM | Potency (FAB9) 891 nM | Potency (HB3) 141 nM | Potency (N140) 178 nM
inactive: Potency [1]

OCCOC[C@H]1O[C@H](OCCO)[C@H](OCCO)[C@@H](OCCO)[C@@H]1OCCO (tested in a mixture with another compound)
inactive: Potency [1] | activity, negative = inhibition ([2]; parasite line A) 3.32% | activity, negative = inhibition ([2]; parasite line B) 1.14% | Potency (AA1029) | Potency (AS120) | Potency (ATS189) | Potency (CP185) | Potency (CP191) | Potency (CP192) | Potency (CP211) | Potency (CP217) | Potency (CP238) | Potency (CP252) | Potency (CP262) | Potency (CP265) | Potency (CP286) | Potency (Dd2) | Potency (ECU) | Potency (FAB9) | Potency (HB3) | Potency (N140)

CNC1C(O)C(OC2C(N)CC(N)C(OC3OC(CN)=CCC3N)C2O)OCC1(C)O (centres undefined)
inactive: Potency [1] | activity, negative = inhibition ([2]; parasite line A) 16.7% | activity, negative = inhibition ([2]; parasite line B) -10.7% | Potency (AA1029) | Potency (AS120) | Potency (ATS189) | Potency (CP185) | Potency (CP191) | Potency (CP192) | Potency (CP211) | Potency (CP217) | Potency (CP238) | Potency (CP252) | Potency (CP262) | Potency (CP265) | Potency (CP286) | Potency (Dd2) | Potency (ECU) | Potency (FAB9) | Potency (HB3) | Potency (N140)

O=C1[C@@H]2C[C@@H]3C[C@H]1C[C@@](O)(C3)C2
inactive: Potency [1] | activity, negative = inhibition ([2]; parasite line A) -0.632% | activity, negative = inhibition ([2]; parasite line B) 11.7% | Potency (AA1029) | Potency (AS120) | Potency (ATS189) | Potency (CP185) | Potency (CP191) | Potency (CP192) | Potency (CP211) | Potency (CP217) | Potency (CP238) | Potency (CP252) | Potency (CP262) | Potency (CP265) | Potency (CP286) | Potency (Dd2) | Potency (ECU) | Potency (FAB9) | Potency (HB3) | Potency (N140)

CC1(C)SC2C(NC(=O)C(C(=O)O)c3ccccc3)C(=O)N2C1C(=O)O (centres undefined)
inactive: Potency [1] | activity, negative = inhibition ([2]; parasite line A) 5.75% | activity, negative = inhibition ([2]; parasite line B) 2.54% | Potency (AA1029) | Potency (AS120) | Potency (ATS189) | Potency (CP185) | Potency (CP191) | Potency (CP192) | Potency (CP211) | Potency (CP217) | Potency (CP238) | Potency (CP252) | Potency (CP262) | Potency (CP265) | Potency (CP286) | Potency (Dd2) | Potency (ECU) | Potency (FAB9) | Potency (HB3) | Potency (N140)

COc1cc2c(cc1O)CCN[C@@]21CS[C@H]2c3c(OC(C)=O)c(C)c4c(c3C(COC1=O)N1C2C2c3c(cc(C)c(OC)c3O)CC([C@@H]1O)N2C)OCO4 (some centres undefined)
active: Potency ([2]; parasite line A) 0.9 nM | Potency ([2]; parasite line B) 0.9 nM | Potency (AA1029) 0.9 nM | Potency (AS120) 0.9 nM | Potency (ATS189) 1 nM | Potency (CP185) 1.1 nM | Potency (CP191) 1 nM | Potency (CP192) 1.5 nM | Potency (CP211) 0.5 nM | Potency (CP217) 3.2 nM | Potency (CP238) 0.9 nM | Potency (CP252) 2.5 nM | Potency (CP262) 0.5 nM | Potency (CP265) 4.5 nM | Potency (CP286) 0.3 nM | Potency (Dd2) 1 nM | Potency (ECU) 0.8 nM | Potency (FAB9) 1 nM | Potency (HB3) 0.3 nM | Potency (N140) 1 nM
inactive: Potency [1]

O=C(OC[C@@H]1O[C@@](O)(COC(=O)c2cccnc2)[C@H](OC(=O)c2cccnc2)[C@H]1OC(=O)c1cccnc1)c1cccnc1
inactive: Potency [1] | activity, negative = inhibition ([2]; parasite line A) 18.2% | activity, negative = inhibition ([2]; parasite line B) -0.864% | Potency (AA1029) | Potency (AS120) | Potency (ATS189) | Potency (CP185) | Potency (CP191) | Potency (CP192) | Potency (CP211) | Potency (CP217) | Potency (CP238) | Potency (CP252) | Potency (CP262) | Potency (CP265) | Potency (CP286) | Potency (Dd2) | Potency (ECU) | Potency (FAB9) | Potency (HB3) | Potency (N140)

OCC1O[C@H](Oc2ccc(O)cc2)C(O)C(O)C1O (some centres undefined)
inactive: Potency [1] | activity, negative = inhibition ([2]; parasite line A) -4.75% | activity, negative = inhibition ([2]; parasite line B) 1.5% | Potency (AA1029) | Potency (AS120) | Potency (ATS189) | Potency (CP185) | Potency (CP191) | Potency (CP192) | Potency (CP211) | Potency (CP217) | Potency (CP238) | Potency (CP252) | Potency (CP262) | Potency (CP265) | Potency (CP286) | Potency (Dd2) | Potency (FAB9) | Potency (HB3) | Potency (N140)

COC1CC2CCC(C)[C@](O)(O2)C(=O)C(=O)N2CCCCC2C(=O)OC(C(C)CC2CCC(O)C(OC)C2)CC(=O)C(C)/C=C(/C)C(O)C(OC)C(=O)C(C)CC(C)C=CC=C/C=C\1C (some centres undefined)
active: Potency ([2]; parasite line A) 3550 nM | Potency ([2]; parasite line B) 1410 nM | Potency (AA1029) 2240 nM | Potency (AS120) 1120 nM | Potency (ATS189) 3160 nM | Potency (CP185) 4470 nM | Potency (CP191) 2510 nM | Potency (CP192) 4780 nM | Potency (CP211) 4260 nM | Potency (CP217) 3550 nM | Potency (CP238) 3160 nM | Potency (CP252) 2510 nM | Potency (CP265) 2820 nM | Potency (CP286) 4470 nM | Potency (Dd2) 1580 nM | Potency (ECU) 2000 nM | Potency (FAB9) 8910 nM | Potency (HB3) 2510 nM | Potency (N140) 1260 nM
inactive: Potency [1] | Potency (CP262)

CC1(C)CC1C(=O)N/C(=C/CCCCSCC(N)C(=O)O)C(=O)O (centres undefined)
inactive: Potency [1] | activity, negative = inhibition ([2]; parasite line A) 9.99% | activity, negative = inhibition ([2]; parasite line B) -1.88% | Potency (AA1029) | Potency (AS120) | Potency (ATS189) | Potency (CP185) | Potency (CP191) | Potency (CP192) | Potency (CP211) | Potency (CP217) | Potency (CP238) | Potency (CP252) | Potency (CP262) | Potency (CP265) | Potency (CP286) | Potency (Dd2) | Potency (ECU) | Potency (FAB9) | Potency (HB3) | Potency (N140)
